Bioassay records from PubChem.
AmpC detergent = inhibitors of E. coli AmpC beta-lactamase with detergent; Potency, µM (titrated, usually from 114 µM), inactives show at the highest dose activity change, negative = inhibition, usual class: inhibitors; P00811; 0.041% of 370,000 active; AID 485294; AmpC hydrolysis of nitrocefin, absorbance 480 nm, 0.01% Triton;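 further: 0% = no-compound wells and -100% = no-enzyme wells; nearly all actives have a fitted effect of over 25% in size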
Target sequence (P00811 whole entry, looked up): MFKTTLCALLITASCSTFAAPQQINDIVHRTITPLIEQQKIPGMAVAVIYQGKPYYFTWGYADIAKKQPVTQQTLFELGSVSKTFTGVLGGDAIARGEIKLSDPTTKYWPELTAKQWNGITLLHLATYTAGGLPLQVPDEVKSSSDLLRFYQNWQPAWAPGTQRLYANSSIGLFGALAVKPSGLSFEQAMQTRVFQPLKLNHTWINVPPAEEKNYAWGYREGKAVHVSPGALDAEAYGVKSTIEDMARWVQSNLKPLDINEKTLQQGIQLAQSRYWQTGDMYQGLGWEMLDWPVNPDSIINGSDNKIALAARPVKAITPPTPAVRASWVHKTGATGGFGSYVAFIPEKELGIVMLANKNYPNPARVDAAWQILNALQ
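AmpC (5.3 nM in the dispensed reagent) in 20 mM phosphate pH 7.0 with 0.01% (detergent screen) or 0.0001% Triton X-100 was preincubated with compounds for 15 min at room temperature. Nitrocefin was then added from an 800 uM solution, and hydrolysis was followed at 480 nm.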
Pf growth 96h = inhibits malaria parasite growth, 96 h. P. falciparum luciferase reporter growth, 96 h. Potency, µM (titrated, usually from 28.7 µM), for inactives: top-dose activity change, negative = inhibition, most hits filed as inhibitors. 6.9% of 320,000 active; further: on the % scale 0 is the no-effect control and ±100 the full control effect
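P. falciparum expressing integrated firefly luciferase, in erythrocytes at 2% hematocrit, 0.05% parasitemia, incubated with compounds 96 h at 37 C, 5% CO2. Growth inhibition read as loss of luminescence; two-generation exposure targets delayed-death apicoplast inhibitors.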
Pf growth 48h = P. falciparum growth inhibition at 48 hours (one generation). P. falciparum luciferase growth in erythrocytes, 48 h. Potency, µM (series often up to 28.7 µM), inactives show at the top dose activity change, negative = inhibition, usual class: inhibitors. 5.9% of 310,000 active. AID 504832; further: on the % scale 0 is the no-effect control and ±100 the full control effect
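A one-generation exposure of luciferase-tagged malaria parasites in RPMI 1640/Albumax erythrocyte culture, 37 C and 5% CO2. Inhibition is inferred from decreased luminescence after adding detection reagent.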
AmpC no deterg = AmpC beta-lactamase inhibition without detergent; P00811; AmpC nitrocefin hydrolysis, absorbance 480 nm, 0.0001% Triton; Potency, µM (doses to about 57.1 µM), inactives show top-dose activity change, negative = inhibition, hits mostly inhibitors; 0.52% of 330,000 active;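 further: plate controls were no compound for no effect and no enzyme for full effect; nearly all actives have a fitted effect of over 20% in size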
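20 mM phosphate pH 7.0 + 0.01% (detergent screen) or 0.0001% Triton X-100; 5.3 nM AmpC reagent; cpd preinc 15 min RT; nitrocefin (800 uM stock) to start; A480 q20 s × 4 min; Activity was normalised to no-enzyme and no-compound control wells.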
Sm TGR inh = blocks Schistosoma mansoni thioredoxin glutathione reductase; Q962Y6; purified TGR, DTNB reduction, TNB absorbance 405 nm; Potency, µM (highest dose often 114 µM), for inactives: at the top dose activity change, negative = inhibition, hits mostly inhibitors; 3% of 360,000 active; further: on the % scale 0 is the no-effect control and ±100 the full control effect; nearly all actives have a fitted effect of over 60% in size
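First, TGR (20 nM dispensed) and NADPH were mixed with compound. Second, a 15 min room-temperature incubation followed. Third, further NADPH and then DTNB were added to start the reaction. Finally, TNB absorbance was monitored kinetically.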
SARS PLpro yeast = blocks SARS-CoV papain-like protease in a yeast assay | Potency, µM (top dose mostly 32.9 µM), for inactives: at the top dose activity, positive = growth rescue, hits mostly activators | S. cerevisiae expressing SARS-CoV PLpro, growth rescue | 0.19% of 330,000 active; calls by dose curve; further: 0% is about no effect; nearly all actives have a fitted effect of over 55% in size
* hit, by the source's call; ? = inconclusive; . = not tested or not shown. The list is not random: actives were taken first. Their share in the collection is about 12%. Unless noted, the call rests on the fitted dose curve; in most records, active means well fitted curve in the direction sought with a large enough effect; inconclusive means small, poorly fitted or top-dose-only effect, or another doubt; inactive means no such curve, though single readings can be large; an effect the other way counts as inactive or inconclusive. Potency means the concentration at half of the fitted maximal effect.

SMILES	AmpC detergent	Pf growth 96h	Pf growth 48h	AmpC no deterg	Sm TGR inh	SARS PLpro yeast
CC(C)(C)c1ccc(COn2c(=O)c(-c3ccco3)[n+]([O-])c3ccccc32)cc1	3%	-28%	.	-31%	18µM*	1%
O=C(Oc1ccc(F)cc1)c1cccnc1	-4%	?	-22%	-10%	28%	-1%
O=C(Nc1cc(F)ccc1F)C1COc2ccccc2C1 (stereo not drawn)	13%	.	.	.	3%	.
COc1ccc(-c2c(C)c3ccc(O)c(CN4CCCCC4C)c3oc2=O)cc1OC (stereo not drawn)	22%	.	.	.	2%	.
CCC(C)(C)NC(=O)C1CCC(CNS(=O)(=O)c2ccc3c(c2)CC(C)N3C(C)=O)CC1 (stereo not drawn)	-11%	.	.	.	2%	.
O=C(CN1CCN(c2ccccc2)CC1)Nc1ccc(OCc2ccccc2)cc1	-11%	27%	6%	64%	5%	-6%
Cc1ccc(C(=O)NCCc2nnc3ccc(SCC(=O)NCc4ccc(F)cc4)nn23)cc1	-13%	9.3µM*	-16%	43%	-3%	3%
CN(C)S(=O)(=O)c1ccc(C(=O)Nc2nnc(-c3ccc4c(c3)CCCC4)o2)cc1	?	-5%	1%	2.8µM*	-2%	0%
Cc1ccc(C(=O)NC(=S)NNS(=O)(=O)c2ccccc2)cc1	-1%	?	-11%	-34%	13µM*	12%
CCN(CC)CCCNC(=O)c1ccc(OCC(=O)Nc2ccccc2C(F)(F)F)c(OC)c1	-6%	19µM*	?	79%	-10%	0%
Cc1cccc(-n2c(-c3ccco3)nc3nc4ccccc4nc32)c1	-6%	-7%	1%	-21%	-20%	2%
C[C@@H]1CN=C2N(CCNC(=O)CCC3CCCCC3)[C@H](Cc3ccc(O)cc3)CN21	8%	13µM*	5%	4%	5µM*	23%
N#CCC(=O)Nc1sc2c(c1C(N)=O)CCCC2	0%	2%	-9%	-40%	-24%	11%
Cc1ccc(Cn2ccsc2=NC(=O)CCl)cc1	6%	?	?	-1%	14µM*	-1%
COc1ccc(OC)c(N(CC(=O)N2CCCCC2)S(=O)(=O)c2ccc(OC)c(OC)c2)c1	1%	?	?	73%	-1%	7%
Cc1ccccc1OCC(=O)NC(=S)Nc1ccccc1N1CCN(S(C)(=O)=O)CC1	9%	43%	0%	-2%	-18%	0%
COC(=O)c1ccc2c(c1)N(Cc1ccc(F)cc1)C(=O)c1ccccc1S2	4%	.	.	.	6%	.
Cc1ccc(C)c(NC(=O)C(c2ccccc2)N2Cc3ccccc3C2=O)c1 (stereo not drawn)	2%	.	.	.	-3%	.
CCCNC(=O)COc1coc(CN2CCN(c3cccc(Cl)c3)CC2)cc1=O	?	10µM*	-16%	114%	0%	-8%
Cc1ccc(-c2nc(CSCC(=O)N3CCN(c4ccccn4)CC3)c(C)o2)cc1	-7%	10µM*	.	114%	?	-8%
Cc1cc(O)c(C(c2cccc(Cl)c2)N2CCN(c3ccccc3)CC2)c(=O)n1Cc1ccco1 (stereo not drawn)	23%	.	.	.	4µM*	.
COc1ccc(CCNC(=O)CS(=O)(=O)c2cn(CC(=O)N3CCCC3)c3ccccc23)cc1OC	0%	-2%	1%	21%	?	3%
CCN(CC)S(=O)(=O)c1ccc2c(c1)c(=O)c(C(=O)NCCc1ccc(OC)c(OC)c1)cn2C	1%	?	?	184%	-1%	2%
Cc1csc(NC(=O)C2CSC3(C)CCC(=O)N23)n1 (stereo not drawn)	-4%	1%	-1%	-17%	-21%	1%
CCCCN(CCCC)CC(O)COc1ccc(Br)cc1 (stereo not drawn)	4%	3.3µM*	3.7µM*	-5%	33%	0%
SMILES	AmpC detergent	Pf growth 96h	Pf growth 48h	AmpC no deterg	Sm TGR inh	SARS PLpro yeast
COc1cc2c(cc1OC)-c1cc(Nc3ccc(N(C)C)cc3)nc(=O)n1CC2	0%	?	?	3%	-12%	0%
O=[N+]([O-])c1ccc(N2CCN(C(=S)Nc3cccc(F)c3)CC2)cc1	?	-14%	3.3µM*	-38%	27%	-1%
COc1ccc(-n2c(SCC(=O)c3ccccc3)nc3c([nH]c4ccccc43)c2=O)cc1	7%	.	.	.	4%	.
O=C(Nc1ccnn1C1CCN(C/C=C/c2ccccc2)CC1)c1ccccc1Cl	-6%	31%	?	123%	-11%	5%
O=C1c2ccccc2S(=O)(=O)N1CC(O)COc1ccc(Cl)cc1 (stereo not drawn)	?	6.6µM*	10%	-11%	0%	?
Cc1oc(-c2ccccc2F)nc1CS(=O)CC(=O)NC(C)C (stereo not drawn)	-9%	.	.	.	14µM*	.
CCOCCCn1c(=S)[nH]c2cc(C(=O)N3CCN(c4ccccc4)CC3)ccc2c1=O	4%	15µM*	19%	-2%	0%	0%
Cc1ccc(N/C(C(Cl)=C(Cl)Cl)=C(/Cl)[N+](=O)[O-])c(C)c1	-17%	?	?	-34%	7.9µM*	-71%
C=CCn1c(=O)c(C(=O)NCCc2ccccc2)c(O)c2ccccc21	6%	-8%	?	-13%	-9%	3%
O=C(CCn1cnc2ccccc2c1=O)Nc1nc(-c2ccc(Br)cc2)cs1	10%	9.3µM*	-5%	-13%	0%	-13%
CCOC(=O)c1c(S(=O)(=O)N2CCC(C(=O)N3CCN(c4cccc(C)c4C)CC3)CC2)c(C)n(C)c1C	-8%	.	.	.	-5%	.
COc1ccc(S(=O)(=O)N2CCOCC2)cc1Br	1%	-12%	2%	-13%	.	0%
Cc1c(C(=O)N2CCCCC2)oc2ccc(S(=O)(=O)N3CC(C)CC(C)C3)cc12 (stereo not drawn)	0%	12µM*	?	83%	-10%	1%
CCCCCCNc1nc2c(c(=O)n(C)c(=O)n2C)n1Cc1cccc(C)c1	-3%	.	.	.	9%	.
Cc1c(C(=O)Nc2ccc(F)cc2)oc2ccc(S(=O)(=O)N3CCC4(CC3)OCCO4)cc12	4%	?	9.3µM*	76%	6%	-2%
COC(=O)c1ccc2c(=O)n(CC3CCCO3)c(SCC(=O)Nc3ccccc3Cl)nc2c1 (stereo not drawn)	-1%	10µM*	.	-3%	2%	1%
Cc1ccc(-c2nnc(Nc3ccc(C(=O)N(C)C)cc3)c3ccccc23)cc1S(=O)(=O)NC(C)(C)CO	2%	?	2.3µM*	122%	-8%	0%
CCOc1ccc(C2NC(=O)c3sc(=S)n(-c4ccccc4)c3N2)cc1 (stereo not drawn)	?	5.9µM*	4.1µM*	-31%	-32%	-3%
